# Experimental data from the supplement of paper PMC3334620.
# Over roughly 33,000 sequences, “E-score (-0.5 to 0.5)” has its median near -0.035; the highest 2% begin near 0.34. This is one part of a sample in which the highest values are shown more often than they occur.
# Target: T1, Mot3 (UniProt P54785)
# T1 sequence: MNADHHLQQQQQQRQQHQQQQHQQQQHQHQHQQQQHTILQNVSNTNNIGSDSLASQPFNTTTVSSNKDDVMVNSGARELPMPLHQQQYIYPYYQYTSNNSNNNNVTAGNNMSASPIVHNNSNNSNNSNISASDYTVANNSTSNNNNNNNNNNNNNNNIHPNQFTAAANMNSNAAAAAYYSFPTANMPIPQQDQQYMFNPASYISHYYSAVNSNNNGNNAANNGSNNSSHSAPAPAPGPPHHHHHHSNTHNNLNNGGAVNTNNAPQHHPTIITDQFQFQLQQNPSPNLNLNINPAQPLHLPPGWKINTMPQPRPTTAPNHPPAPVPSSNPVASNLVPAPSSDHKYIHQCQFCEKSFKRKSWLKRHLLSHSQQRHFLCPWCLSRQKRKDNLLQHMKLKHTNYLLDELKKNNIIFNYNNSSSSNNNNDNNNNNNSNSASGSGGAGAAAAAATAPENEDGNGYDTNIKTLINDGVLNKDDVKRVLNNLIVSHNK
# Assay: PBM E-score (8-mer binding enrichment) (E-score (-0.5 to 0.5)); higher = stronger / more preferred TF binding
# Conditions: protein concentration: 200 nM; construct: GST-full length
# Protocol: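 Universal 'all 10-mer' protein binding microarrays (Agilent AMADID 015681) probed with GST-tagged S. cerevisiae TFs (full-length or DBD) made by in vitro transcription/translation (PURExpress), about 100-200 nM. Bound TF was detected with fluorescent anti-GST. Each ungapped 8-mer (which stands for itself and its reverse complement) is scored by the PBM enrichment score (E-score), a modified Wilcoxon-Mann-Whitney statistic from -0.5 to +0.5, computed with the Universal PBM Analysis Suite. Scale: above 0.35 generally sequence-specific binding.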
row,Sequence,PBM E-score
1,GACTGGTA,-0.00685
2,AAAGGCGG,0.0743
3,AAGGTAAG,0.27
4,AAGTGTAC,0.0824
5,AGGGAACC,0.00909
6,GGGAAAAC,-0.195
7,GGTACACA,0.271
8,ATAGGGAA,0.00264
9,ATCTTAAG,-0.14
10,TAGGGTCA,-0.0851
11,AGTTCAGC,-0.141
12,GGCCTGAA,-0.277
13,CATGTCGC,0.175
14,CTATACAC,0.254
15,TAAAGGGA,0.016
16,AGTGTAAC,0.128
17,CACGTGGC,-0.0488
18,TCTCAGAA,-0.0878
19,GGGAACTA,-0.0385
20,TAGGAAAA,0.384
21,CCAAGTCG,-0.155
22,TACATGCA,0.361

row,Sequence,PBM E-score
1,GCACACCA,0.143
2,CTGCCTTC,0.2
3,CGTACCTC,-0.144
4,ACCATGTA,0.404
5,AGCACAAG,0.0406
6,AGTGTTGA,0.073
7,ATGAAGTA,-0.0752
8,CCAGGAAA,0.324
9,AGCAAGGG,-0.137
10,ATCGTGTG,0.204
11,ATGTGTAG,0.303
12,CTACATTC,0.0249
13,CTGTTAAC,0.199
14,GTGTTAAC,0.352
15,GAAAGGCA,0.469
16,TAGGCTCA,0.109
17,ATTCCTTA,0.211
18,AAGAACGC,0.0817
19,AGCAGGGA,-0.167
20,GAATCGGC,-0.269
21,CGAGGCAC,0.411
22,AGCGTGTA,0.406

row,Sequence,PBM E-score
1,CCGTTCTA,0.17
2,GAGGCAGA,-0.164
3,CTTAGGCC,-0.0744
4,TGCCTACA,0.487
5,CGTGTTGC,0.242
6,CGCGTGCA,0.0183
7,TCGTAGAA,0.0868
8,ACCTTCCT,0.0149
9,AGAAGGCA,0.475
10,CAGACAAC,0.00587
11,CGTAGGAG,-0.0892
12,ATAACACA,0.332
13,ACGGTGCC,0.343
14,ATCTACCG,-0.115
15,CGGCAAGA,-0.115
16,CCACAATA,-0.0891
17,CAGGAGGC,-0.0461
18,AAGGTGTG,-0.0849
19,CATGCATG,0.0529
20,AGGGACTG,-0.226
21,ATGTAAAA,0.415
22,AGCGCTAG,-0.115

row,Sequence,PBM E-score
1,CCCTTCGA,0.0666
2,ACAAGGCT,0.111
3,ACATAGGT,0.282
4,CAGGTAAA,0.383
5,TACATACA,0.355
6,ACGTTCTG,-0.0537
7,GCTTTACA,0.325
8,CCGCCTAC,-0.166
9,ACCTCAGC,-0.124
10,CAGGCAAC,0.489
11,GCGTGTCA,0.305
12,TCGACTAA,-0.0673
13,GTTTCCGA,0.122
14,CCATGTTA,0.339
15,GGGTTCTA,-0.176
16,ACATTACT,0.218
17,GACTTAGA,-0.164
18,CGTATTTC,0.215
19,AGTTACGA,0.138
20,CAAGGCAA,0.479
